Experiments:
Test in all cases: log2 ratio of Biotin-Ahx-Ub-VS probe labelling (fragment/DMSO); higher = less target engagement (more negative = stronger competition), active = hit call of the paper (q ≤ 0.05, log2 ratio ≤ -1)
Settings in all cases: compound concentration: 200 uM; treatment time: 3 h
USP34 = USP34 (UniProt Q70CQ2)
In short: (§1)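 Using Biotin-Ahx-Ub-VS at 0.5 µM final for 1 h, DUBs were labelled in HEK293T lysate (495 µg per sample) that had first been treated in triplicate with fragment at 200 µM or vehicle for 3 h. NeutrAvidin enrichment, LysC and trypsin digestion and diaPASEF LC-MS/MS followed. Spectronaut label-free quantities were global-median-normalised. Values are average log2 fragment/vehicle ratios by unpaired t-test, using proteins with ≥2 unique peptides.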

USP36 = biological target: T1, USP36 (UniProt Q9P275)
T1 sequence (whole entry): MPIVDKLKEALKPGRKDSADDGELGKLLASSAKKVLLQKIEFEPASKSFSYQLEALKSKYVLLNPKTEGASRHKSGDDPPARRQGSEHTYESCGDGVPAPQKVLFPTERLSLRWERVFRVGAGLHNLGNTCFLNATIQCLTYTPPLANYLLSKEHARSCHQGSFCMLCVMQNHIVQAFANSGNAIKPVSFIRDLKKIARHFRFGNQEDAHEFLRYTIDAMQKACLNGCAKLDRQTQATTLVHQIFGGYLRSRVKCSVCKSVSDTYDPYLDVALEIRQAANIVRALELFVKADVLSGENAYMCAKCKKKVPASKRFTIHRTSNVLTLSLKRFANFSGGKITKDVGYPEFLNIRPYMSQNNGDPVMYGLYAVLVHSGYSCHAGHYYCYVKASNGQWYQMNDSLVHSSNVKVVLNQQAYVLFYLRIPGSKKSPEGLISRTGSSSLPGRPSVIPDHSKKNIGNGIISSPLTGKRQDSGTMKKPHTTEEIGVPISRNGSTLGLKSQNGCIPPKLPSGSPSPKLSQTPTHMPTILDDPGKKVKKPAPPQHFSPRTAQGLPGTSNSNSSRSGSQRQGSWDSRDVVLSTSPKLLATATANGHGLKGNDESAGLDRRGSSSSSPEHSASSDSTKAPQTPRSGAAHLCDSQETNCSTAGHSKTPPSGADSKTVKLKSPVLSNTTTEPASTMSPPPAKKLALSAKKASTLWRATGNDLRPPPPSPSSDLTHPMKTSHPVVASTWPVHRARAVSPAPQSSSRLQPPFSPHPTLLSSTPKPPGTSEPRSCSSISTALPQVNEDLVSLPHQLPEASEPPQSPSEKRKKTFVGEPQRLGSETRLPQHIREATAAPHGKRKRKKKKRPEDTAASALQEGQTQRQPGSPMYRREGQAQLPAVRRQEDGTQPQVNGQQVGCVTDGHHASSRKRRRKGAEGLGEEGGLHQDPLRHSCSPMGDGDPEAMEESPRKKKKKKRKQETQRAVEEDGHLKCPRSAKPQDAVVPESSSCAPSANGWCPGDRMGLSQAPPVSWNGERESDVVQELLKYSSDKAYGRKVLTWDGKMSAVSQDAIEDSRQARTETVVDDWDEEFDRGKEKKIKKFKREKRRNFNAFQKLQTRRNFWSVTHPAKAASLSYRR
In short: as §1

USP38 = biological target: T2, USP38 (UniProt Q8NB14)
T2 sequence (whole entry): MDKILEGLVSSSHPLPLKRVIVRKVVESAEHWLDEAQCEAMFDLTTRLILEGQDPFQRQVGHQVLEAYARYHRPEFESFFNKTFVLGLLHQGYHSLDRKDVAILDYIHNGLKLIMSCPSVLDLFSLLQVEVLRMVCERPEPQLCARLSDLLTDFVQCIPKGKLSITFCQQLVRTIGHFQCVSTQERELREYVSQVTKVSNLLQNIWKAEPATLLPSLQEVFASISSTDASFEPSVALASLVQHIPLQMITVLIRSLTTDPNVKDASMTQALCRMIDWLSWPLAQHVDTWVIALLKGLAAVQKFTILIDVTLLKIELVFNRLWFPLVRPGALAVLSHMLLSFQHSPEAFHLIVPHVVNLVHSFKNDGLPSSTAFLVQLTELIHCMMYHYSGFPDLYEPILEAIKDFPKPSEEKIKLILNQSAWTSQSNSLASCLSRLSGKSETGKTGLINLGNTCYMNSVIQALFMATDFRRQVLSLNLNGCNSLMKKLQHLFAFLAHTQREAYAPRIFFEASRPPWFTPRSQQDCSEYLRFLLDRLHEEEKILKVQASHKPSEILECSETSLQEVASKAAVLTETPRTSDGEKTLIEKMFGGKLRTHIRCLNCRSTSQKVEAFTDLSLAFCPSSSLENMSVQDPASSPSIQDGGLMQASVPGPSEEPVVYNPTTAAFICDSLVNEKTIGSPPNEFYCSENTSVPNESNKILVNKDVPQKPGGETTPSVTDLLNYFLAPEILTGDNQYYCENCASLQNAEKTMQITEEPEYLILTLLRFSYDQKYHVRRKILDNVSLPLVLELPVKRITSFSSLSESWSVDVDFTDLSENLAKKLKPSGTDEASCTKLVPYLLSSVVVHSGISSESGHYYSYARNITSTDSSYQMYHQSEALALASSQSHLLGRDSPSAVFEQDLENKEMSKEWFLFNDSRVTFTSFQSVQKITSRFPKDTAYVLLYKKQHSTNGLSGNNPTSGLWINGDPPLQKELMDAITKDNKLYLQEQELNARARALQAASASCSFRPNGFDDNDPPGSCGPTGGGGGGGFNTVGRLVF
In short: as §1

USP39 = biological target: T3, USP39 (UniProt Q53GS9)
T3 sequence (whole entry): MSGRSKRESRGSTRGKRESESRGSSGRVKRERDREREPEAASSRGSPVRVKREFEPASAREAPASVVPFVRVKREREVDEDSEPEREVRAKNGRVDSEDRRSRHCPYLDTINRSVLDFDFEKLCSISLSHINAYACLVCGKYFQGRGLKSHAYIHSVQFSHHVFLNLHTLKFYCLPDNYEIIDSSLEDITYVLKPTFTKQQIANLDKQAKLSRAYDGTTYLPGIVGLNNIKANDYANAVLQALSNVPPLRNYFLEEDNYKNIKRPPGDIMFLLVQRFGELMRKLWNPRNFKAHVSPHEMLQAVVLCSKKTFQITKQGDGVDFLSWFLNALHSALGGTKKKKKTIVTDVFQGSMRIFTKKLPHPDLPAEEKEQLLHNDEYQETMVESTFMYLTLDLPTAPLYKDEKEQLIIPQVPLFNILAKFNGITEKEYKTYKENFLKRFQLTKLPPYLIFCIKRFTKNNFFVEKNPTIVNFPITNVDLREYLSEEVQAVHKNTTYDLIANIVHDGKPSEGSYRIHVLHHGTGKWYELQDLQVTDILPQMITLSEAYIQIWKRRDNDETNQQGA
In short: as §1

USP4 = biological target: T4, USP4 (UniProt Q13107)
T4 sequence (whole entry): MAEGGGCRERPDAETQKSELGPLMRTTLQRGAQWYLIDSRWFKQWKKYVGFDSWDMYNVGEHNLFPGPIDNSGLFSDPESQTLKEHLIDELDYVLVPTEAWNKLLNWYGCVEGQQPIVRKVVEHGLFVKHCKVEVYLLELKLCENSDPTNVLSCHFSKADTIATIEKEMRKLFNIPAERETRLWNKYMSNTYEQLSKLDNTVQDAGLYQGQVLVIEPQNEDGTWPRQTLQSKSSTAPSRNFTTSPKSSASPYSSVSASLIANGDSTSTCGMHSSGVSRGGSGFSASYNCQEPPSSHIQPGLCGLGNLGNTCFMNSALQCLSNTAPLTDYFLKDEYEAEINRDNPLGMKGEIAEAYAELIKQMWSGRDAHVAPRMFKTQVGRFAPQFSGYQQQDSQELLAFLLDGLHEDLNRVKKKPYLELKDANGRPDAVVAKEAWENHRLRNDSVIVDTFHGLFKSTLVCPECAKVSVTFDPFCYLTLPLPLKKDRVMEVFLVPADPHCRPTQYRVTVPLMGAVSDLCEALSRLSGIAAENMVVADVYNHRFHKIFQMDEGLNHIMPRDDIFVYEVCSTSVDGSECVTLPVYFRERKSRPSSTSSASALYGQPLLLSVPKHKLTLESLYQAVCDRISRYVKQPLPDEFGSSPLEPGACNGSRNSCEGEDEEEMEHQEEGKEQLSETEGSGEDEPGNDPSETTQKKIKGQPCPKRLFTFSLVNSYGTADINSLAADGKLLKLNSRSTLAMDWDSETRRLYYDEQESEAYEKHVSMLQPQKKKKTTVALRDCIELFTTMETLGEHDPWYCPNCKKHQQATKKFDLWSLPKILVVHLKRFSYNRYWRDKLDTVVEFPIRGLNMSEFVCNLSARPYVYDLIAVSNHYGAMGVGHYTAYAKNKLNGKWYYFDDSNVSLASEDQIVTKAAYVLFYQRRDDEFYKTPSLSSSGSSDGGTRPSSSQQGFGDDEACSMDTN
In short: as §1

Measured: log2 ratio of Biotin-Ahx-Ub-VS probe labelling

Sequence of USP34 (Q70CQ2 whole entry, the tested form may be a part): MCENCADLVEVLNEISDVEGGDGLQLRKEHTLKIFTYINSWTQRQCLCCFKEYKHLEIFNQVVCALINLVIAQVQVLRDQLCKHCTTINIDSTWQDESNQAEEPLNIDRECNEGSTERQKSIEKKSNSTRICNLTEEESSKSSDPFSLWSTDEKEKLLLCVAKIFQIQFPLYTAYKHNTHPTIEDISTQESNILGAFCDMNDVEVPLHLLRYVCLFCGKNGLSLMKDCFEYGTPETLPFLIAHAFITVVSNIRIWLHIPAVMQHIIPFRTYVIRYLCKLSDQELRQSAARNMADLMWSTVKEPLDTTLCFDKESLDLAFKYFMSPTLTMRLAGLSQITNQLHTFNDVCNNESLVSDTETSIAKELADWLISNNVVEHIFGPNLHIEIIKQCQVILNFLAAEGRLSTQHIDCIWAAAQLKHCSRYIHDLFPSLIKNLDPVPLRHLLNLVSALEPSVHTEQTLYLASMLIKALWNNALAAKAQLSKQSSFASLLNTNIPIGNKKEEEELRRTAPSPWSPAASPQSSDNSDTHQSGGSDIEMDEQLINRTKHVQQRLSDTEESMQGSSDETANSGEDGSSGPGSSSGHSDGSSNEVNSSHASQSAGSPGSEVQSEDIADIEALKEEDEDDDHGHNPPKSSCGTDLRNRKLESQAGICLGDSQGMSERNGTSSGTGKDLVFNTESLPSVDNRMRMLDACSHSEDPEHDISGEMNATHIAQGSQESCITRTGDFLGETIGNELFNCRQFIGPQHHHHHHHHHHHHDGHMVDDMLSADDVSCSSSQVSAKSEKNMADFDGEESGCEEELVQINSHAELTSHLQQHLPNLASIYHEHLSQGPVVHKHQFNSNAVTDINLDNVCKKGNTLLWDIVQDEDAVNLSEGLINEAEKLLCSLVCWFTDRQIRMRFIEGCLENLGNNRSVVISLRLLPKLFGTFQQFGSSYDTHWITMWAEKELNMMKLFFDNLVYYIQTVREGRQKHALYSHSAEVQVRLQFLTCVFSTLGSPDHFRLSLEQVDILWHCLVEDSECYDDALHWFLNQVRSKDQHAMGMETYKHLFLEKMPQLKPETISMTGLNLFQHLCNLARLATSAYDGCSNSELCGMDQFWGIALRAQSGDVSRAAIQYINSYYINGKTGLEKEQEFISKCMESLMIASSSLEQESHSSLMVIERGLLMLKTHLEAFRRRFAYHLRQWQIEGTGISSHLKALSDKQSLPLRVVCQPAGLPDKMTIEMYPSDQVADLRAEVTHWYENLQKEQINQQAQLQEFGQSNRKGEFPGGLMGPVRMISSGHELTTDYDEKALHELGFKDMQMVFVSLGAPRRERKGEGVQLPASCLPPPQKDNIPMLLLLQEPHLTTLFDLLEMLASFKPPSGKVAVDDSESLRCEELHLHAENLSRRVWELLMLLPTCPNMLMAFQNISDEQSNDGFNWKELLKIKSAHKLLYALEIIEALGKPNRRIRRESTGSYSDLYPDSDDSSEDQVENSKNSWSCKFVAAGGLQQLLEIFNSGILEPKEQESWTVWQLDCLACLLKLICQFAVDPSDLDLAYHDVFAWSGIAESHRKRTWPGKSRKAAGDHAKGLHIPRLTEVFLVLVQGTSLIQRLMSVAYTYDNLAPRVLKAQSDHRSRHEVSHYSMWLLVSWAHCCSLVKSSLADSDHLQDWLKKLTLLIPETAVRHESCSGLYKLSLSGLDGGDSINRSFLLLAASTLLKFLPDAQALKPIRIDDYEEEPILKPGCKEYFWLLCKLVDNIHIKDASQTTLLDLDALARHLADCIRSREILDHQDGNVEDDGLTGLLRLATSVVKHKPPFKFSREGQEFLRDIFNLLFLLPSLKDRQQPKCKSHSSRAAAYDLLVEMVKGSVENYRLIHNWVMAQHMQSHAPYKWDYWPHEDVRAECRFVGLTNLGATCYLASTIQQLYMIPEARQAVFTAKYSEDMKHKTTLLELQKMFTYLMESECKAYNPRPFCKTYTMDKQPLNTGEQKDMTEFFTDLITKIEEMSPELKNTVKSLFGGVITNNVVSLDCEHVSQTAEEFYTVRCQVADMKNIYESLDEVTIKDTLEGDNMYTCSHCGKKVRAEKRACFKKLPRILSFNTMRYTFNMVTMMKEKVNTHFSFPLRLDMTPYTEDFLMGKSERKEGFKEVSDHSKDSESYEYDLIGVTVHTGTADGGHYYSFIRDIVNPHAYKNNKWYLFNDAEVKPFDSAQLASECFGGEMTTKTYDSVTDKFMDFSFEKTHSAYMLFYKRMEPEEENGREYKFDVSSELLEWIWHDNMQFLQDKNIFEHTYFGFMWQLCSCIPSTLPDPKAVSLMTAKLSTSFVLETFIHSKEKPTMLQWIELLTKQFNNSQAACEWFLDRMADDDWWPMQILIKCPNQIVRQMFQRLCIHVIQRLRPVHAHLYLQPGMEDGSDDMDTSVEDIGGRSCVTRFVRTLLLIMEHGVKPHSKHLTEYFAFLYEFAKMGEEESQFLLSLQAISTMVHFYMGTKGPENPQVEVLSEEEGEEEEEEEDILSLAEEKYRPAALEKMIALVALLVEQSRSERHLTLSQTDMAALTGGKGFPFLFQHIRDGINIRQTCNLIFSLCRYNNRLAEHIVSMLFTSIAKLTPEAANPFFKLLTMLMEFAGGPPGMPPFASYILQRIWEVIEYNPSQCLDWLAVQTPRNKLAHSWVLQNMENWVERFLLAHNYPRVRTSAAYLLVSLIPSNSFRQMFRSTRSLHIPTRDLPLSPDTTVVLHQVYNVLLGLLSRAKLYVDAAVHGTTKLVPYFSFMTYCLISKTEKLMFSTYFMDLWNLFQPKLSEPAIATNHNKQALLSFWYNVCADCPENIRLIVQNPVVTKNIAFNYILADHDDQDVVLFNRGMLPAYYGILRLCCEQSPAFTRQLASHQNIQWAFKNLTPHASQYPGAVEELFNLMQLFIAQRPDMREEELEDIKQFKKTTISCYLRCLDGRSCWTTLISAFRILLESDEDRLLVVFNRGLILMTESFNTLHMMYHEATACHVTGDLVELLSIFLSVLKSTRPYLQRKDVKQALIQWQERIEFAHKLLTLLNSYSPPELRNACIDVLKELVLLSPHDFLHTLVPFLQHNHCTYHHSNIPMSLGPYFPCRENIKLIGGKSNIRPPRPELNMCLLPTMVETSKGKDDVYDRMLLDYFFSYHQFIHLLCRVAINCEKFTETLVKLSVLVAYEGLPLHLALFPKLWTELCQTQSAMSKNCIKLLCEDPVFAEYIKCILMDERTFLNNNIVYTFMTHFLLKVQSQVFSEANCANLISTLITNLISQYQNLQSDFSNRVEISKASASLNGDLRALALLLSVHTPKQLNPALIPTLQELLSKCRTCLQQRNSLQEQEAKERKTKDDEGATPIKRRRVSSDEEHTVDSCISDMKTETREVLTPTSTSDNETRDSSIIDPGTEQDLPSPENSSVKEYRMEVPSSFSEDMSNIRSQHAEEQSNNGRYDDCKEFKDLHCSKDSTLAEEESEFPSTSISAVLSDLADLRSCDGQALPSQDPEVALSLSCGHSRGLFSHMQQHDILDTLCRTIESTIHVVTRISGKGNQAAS

O=C(CCl)NCCc1ccc(F)cc1
inactive: USP34 -0.0755 | USP36 0.207 | USP38 0.0565 | USP39 0.108 | USP4 -0.11
